For orientation: inhibition means the drop in the measured response relative to a control, in per cent.

In all, about 4,900 compounds went through this assay and about 2,100 (43%) were called active.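 Rule for the calls: active = thallium signal inhibited by more than 5 SD of the compound-free buffer control wells, on both duplicate plates; inactive = the rest.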 The set was probably picked from earlier hits. The sample as a whole holds a higher share of actives than the screen did.

We go through six compounds from PubChem BioAssay AID492992 (Johns Hopkins Ion Channel Center, 2010).

Chain of Potassium channel subfamily K member 9 (Homo sapiens) (Q9NPC2 whole entry, looked up): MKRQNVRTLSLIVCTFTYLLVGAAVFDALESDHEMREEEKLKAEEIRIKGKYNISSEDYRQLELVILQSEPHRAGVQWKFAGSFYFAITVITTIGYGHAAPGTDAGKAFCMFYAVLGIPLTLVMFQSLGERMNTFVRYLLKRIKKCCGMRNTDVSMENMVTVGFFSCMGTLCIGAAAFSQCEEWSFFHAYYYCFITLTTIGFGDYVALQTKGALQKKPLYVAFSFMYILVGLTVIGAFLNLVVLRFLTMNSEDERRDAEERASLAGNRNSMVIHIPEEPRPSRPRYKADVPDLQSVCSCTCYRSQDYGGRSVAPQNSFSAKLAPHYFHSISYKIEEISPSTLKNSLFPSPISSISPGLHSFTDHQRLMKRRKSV

The test addresses Potassium channel subfamily K member 9 (Homo sapiens) (UniProt Q9NPC2). The test is described as follows: KCNK9 potassium channel inhibitors, confirmation, HEK293 cells, thallium flux, duplicate (AID 492992).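 For inhibition: 0% = assay buffer control wells without compound.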 The settings on record: FluxOR thallium flux fluorescence, at 10 µM; stronger effect = higher value.
Turning to `CCCCCCCCCCCCn1ccc(=N)cc1`, the inhibition is 52.5% (active).

Turning to `CC(C)n1c(=O)c(C=Nc2ccc(Br)cc2)c(O)n(Cc2ccco2)c1=O`, the inhibition entry was “inactive”.

In the case of `CC(C)(C)c1ccc(CN2C(=O)CN=C(c3ccccc3)c3ccccc32)cc1`, the inhibition is 59% (active).

With `CCCCCCN=C(CC)c1c(O)n(CCCC)c(=O)[nH]c1=O`, the inhibition was 46.5% (active).

In the case of `CC(C)(C)c1ccc(OC(=O)N2CCCCC2)cc1`, the inhibition entry is “inactive”.

In the case of `CCOC(=O)C1SC2(C(F)(F)C(F)F)CC1(O)c1c(c(OC)c3occc3c1OC)O2` (stereo unspecified), the inhibition is 23.5% (active).
